Several values for one entry are separate records, joined by “and”; a condition that tells them apart may be missing. Equal entries are not always repeated. Records with an inconclusive call do not appear. Where a structure was tested more than once in an assay, its records may differ in their call. Activity calls are given as the source filed them. How the source made its calls: active means hit-call score of the fitted dose curve at least 0.9, where 1 is the maximum; inconclusive means response in the unintended direction; inactive means score below 0.9.
biological target: PGR (gene 5241) (UniProt P06401); assay: NVS_NR_hPR: NovaScreen (NVS) Nuclear Receptor Binding Assay for human Progestron Receptor (PR) (AID 2283360);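 further: active means loss of bound radioligand signal versus DMSO baseline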
Procedure: NVS_NR_hPR is a biochemical, single-readout assay that uses extracted gene-proteins from T47D in a cell-free assay. Measurements were taken 18 hours after chemical dosing in a 96-well plate.NVS_NR_hPR is one of one assay component(s) measured or calculated from the NVS_NR_hPR assay. It is designed to make measurements of radioligand binding, a form of binding reporter, as detected with scintillation counting signals by Lysate-based radiodetection technology.Data from the assay component NVS_NR_hPR was analyzed into 1 assay endpoint. This assay endpoint, NVS_NR_hPR, was analyzed in the positive analysis fitting direction relative to DMSO as the negative control and baseline of activity. Using a type of binding reporter, loss-of-signal activity can be used to understand changes in the binding as they relate to the gene PGR. Furthermore, this assay endpoint can be referred to as a primary readout, because the performed assay has only produced 1 assay endpoint. To generalize the intended target to other relatable targets, this assay endpoint is annotated to the nuclear receptor intended target family, where the subfamily is steroidal.
Binding assays used specific radioligands (tritiated, iodinated) with non-radioactive competitive displacement ligands in agonist or antagonist protocols (as indicated) and various reference compounds and inhibitors to titrate specific binding to receptors and transporters. Most enzyme assays (CYPs, kinases, phosphatases, proteases, HDACs) used recombinant protein and specific substrates (fluorescence mostly, some colorimetric and radioactive) and inhibitors, followed by a biochemical separation of substrate and product. All assays for the biochemical HTS were initially run in duplicate at a single concentration (10 uM for CYP450 assays and 25 uM for all others). […] Each assay was run with positive and negative controls, and concurrent controls on every plate. The follow-up (secondary) screen tested active chemical-pairs in concentration series, as well as a few additional assays not tested in the primary screen, some selected negative inactives, and several cases re-run in the concentration series for confirmatory purposes.

Sequence of PGR (gene 5241) (P06401 whole entry, looked up): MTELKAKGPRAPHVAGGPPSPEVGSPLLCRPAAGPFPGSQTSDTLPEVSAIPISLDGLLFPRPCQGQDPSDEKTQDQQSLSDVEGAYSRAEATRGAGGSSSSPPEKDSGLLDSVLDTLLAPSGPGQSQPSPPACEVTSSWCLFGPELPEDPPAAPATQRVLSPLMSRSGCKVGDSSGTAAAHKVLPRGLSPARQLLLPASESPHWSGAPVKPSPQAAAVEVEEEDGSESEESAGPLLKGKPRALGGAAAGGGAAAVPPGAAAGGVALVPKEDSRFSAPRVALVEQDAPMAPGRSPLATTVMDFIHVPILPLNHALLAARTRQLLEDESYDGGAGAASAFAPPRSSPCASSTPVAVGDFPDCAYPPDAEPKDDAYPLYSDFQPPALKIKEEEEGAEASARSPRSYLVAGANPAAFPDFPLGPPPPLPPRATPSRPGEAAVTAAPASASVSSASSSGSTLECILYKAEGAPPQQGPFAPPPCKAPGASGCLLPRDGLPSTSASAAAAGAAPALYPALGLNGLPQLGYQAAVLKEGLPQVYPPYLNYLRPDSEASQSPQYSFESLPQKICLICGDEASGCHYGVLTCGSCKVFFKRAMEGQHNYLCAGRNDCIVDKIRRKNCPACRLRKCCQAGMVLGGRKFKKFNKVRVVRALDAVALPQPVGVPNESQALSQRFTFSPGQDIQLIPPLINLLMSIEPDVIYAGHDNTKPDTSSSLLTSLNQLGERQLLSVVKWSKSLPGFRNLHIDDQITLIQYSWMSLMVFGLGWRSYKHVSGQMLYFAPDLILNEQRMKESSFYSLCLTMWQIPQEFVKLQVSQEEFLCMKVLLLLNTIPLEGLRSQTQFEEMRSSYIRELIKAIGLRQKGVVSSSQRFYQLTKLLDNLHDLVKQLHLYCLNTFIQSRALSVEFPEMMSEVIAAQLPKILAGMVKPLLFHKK

SMILES	outcome	AC50
CCCCOCCOCCOCc1cc2c(cc1CCC)OCO2	inactive	
C[C@]12C[C@H](O)[C@H]3[C@@H](CCC4=CC(=O)CC[C@@]43C)[C@@H]1CC[C@@H]2C(=O)CO		0.403 µM (active)
CCCN(CCC)C(=O)SCC	inactive	
Cc1nn(C)c(Oc2ccccc2)c1C=NOCc1ccc(C(=O)OC(C)(C)C)cc1	inactive	
CC(C)(c1ccc(O)cc1)c1ccc(O)cc1	inactive	11.2 µM (active) and 8.49 µM (active)
O=C(c1ccc(O)cc1O)c1ccc(O)cc1O		11.2 µM (active)
O=C(O)C1(C(=O)Nc2ccc(Cl)cc2Cl)CC1	inactive	
Oc1ccc(C(c2ccc(O)cc2)C(Cl)(Cl)Cl)cc1		6.82 µM (active)
c1ccc(Nc2ccccc2)cc1	inactive	
CCCCC(CC)CN1C(=O)C2C3C=CC(C3)C2C1=O (stereo not drawn)	inactive	
CC1(C)C(C=C(Cl)Cl)C1C(=O)OCc1cccc(Oc2ccccc2)c1 (stereo not drawn)	inactive	
N#CSCSc1nc2ccccc2s1	inactive	
